In ChEMBL document CHEMBL4513216, “Probing the Open Global Health Chemical Diversity Library for Multistage-Active Starting Points for Next-Generation Antimalarials” (ACS Infect Dis, 2020):
Among all 69,000 compounds or so, about 8,600 (12%) showed an effect of 50% or more. For the sample, strong results were picked, then their nearest neighbours and some compounds at random.

Test system: Plasmodium berghei
Experiment: Screen against P. berghei liver stage (PbLuc), transformed with Luciferase, at 10uM
Format: functional, HepG2
Conditions: tested at 10 uM

In order of falling INHIBITION:
1. Cc1noc(C)c1CN1CCn2cc(CNc3ccccn3)nc2C1  88.1%
2. COc1ccc(CNC(=O)C2=NN(c3ccc(C)cc3)C(=O)CN2)cc1  79.5%
3. Cc1noc(C)c1-c1ccc(C2CCCN2C(=O)c2ccncn2)nc1 (configuration not stated)  61.7%
4. Cn1cccc1C(=O)NCc1cn2c(n1)CN(C(=O)c1ccsc1)CC2  61.1%
5. O=C(CCN1CCc2[nH]nc(C(F)(F)F)c2C1)Nc1ccccc1  61.1%
6. Cc1nnc2n1CC(CNc1cnc3ccccc3n1)CC2 (configuration not stated)  60.1%
7. COc1ccc(CCNC(=O)C(C)Nc2ccc(C)c(C)c2)cc1 (configuration not stated)  58.5%
8. CNC(=O)[C@@H]1CC[C@@H]2[C@@H](CCN2C(=O)N(C)C)O1  58.5%
9. Cc1nc(Nc2ncccn2)cc(C2CCCN2CC(C)C)n1 (configuration not stated)  56.3%
10. CC(C)COCCC(=O)NCc1cn2cc(Br)ccc2n1  55.1%
11. CCOCCOC(C)C(=O)NCc1cn2cc(Cl)ccc2n1 (configuration not stated)  53.4%
12. Cc1noc(C)c1-c1ccc(C2CCCN2C(=O)Cn2ccnc2)nc1 (configuration not stated)  53.2%
13. CC(C)CN1CCCC1c1cc[nH]n1 (configuration not stated)  52.7%
14. COCc1ccc(CNC(=O)C2=NN(c3ccccc3)C(=O)CN2)cc1  51.6%
15. CCc1cc(N(C)Cc2[nH]nc3c2CCC3)nc(N2CCOCC2)n1  51.1%
16. C[C@@H]1CN(C(=O)c2cccc(F)c2)C[C@]12CCN(c1ccsc1)C2=O  50.9%
17. Cc1nc(Nc2ccccn2)cc(C2CCCN2Cc2ncc[nH]2)n1 (configuration not stated)  50.1%
18. FC(F)(F)c1n[nH]c2c1CN(CCc1ccccn1)CC2  50%
19. CCC(CC)C(=O)NCc1cn2cc(Br)ccc2n1  50%
20. FC(F)(F)c1n[nH]c2c1CN(Cc1cn3ccccc3n1)CC2  49.1%
21. O=C(c1ccncc1)N1CCC(c2nc(O)cc(-c3cccnc3)n2)C1 (configuration not stated)  48.9%
22. CCN1CCN(C(=O)C2CCOC2)c2ccccc21 (configuration not stated)  48.3%
23. Cc1nn(C)c2cnn(CC(=O)NCc3ccc(F)cc3)c12  44.9%
24. COc1ccc(CCNC(=O)C(C)Nc2cc(C)ccc2C)cc1 (configuration not stated)  44.9%
25. Cn1cccc1C(=O)N1C[C@@H]2C[C@@H](c3nnc(C4CC4)o3)O[C@@H]2C1  43.9%
26. CC(C)c1nnc2n1CC(CNc1cnc3ccccc3n1)CC2 (configuration not stated)  43.4%
27. CCc1nn(C)c2[nH]nc(NC(=O)c3cccnc3OC)c12  43.1%
28. CCOCCNC(=O)C1CCC(=O)N(CCc2ccc(Cl)cc2)C1 (configuration not stated)  42.5%
29. O=C(c1cccnc1)N1CCc2ncnc(N3CCOCC3)c2CC1  41.6%
30. CCCC(=O)N1CCC(O)(Cn2c(CC)nc3ccccc3c2=O)CC1  41.5%
31. CC(C)NC(=O)C1(Cc2ccccc2-c2cccs2)CCNC1 (configuration not stated)  41.2%
32. CC(C(=O)NCc1cn2cc(Br)ccc2n1)S(C)(=O)=O (configuration not stated)  40.6%
33. c1cncc(OCCCNC2COc3ccccc3C2)c1 (configuration not stated)  38.5%
34. CN(C)CCOCC1CN(Cc2ccsc2)Cc2nnn(C)c21 (configuration not stated)  38.2%
35. CC(=O)N1CCn2cc(CNC(=O)c3cccn3C)nc2C1  38.1%
36. Cc1csc(CCNC(=O)N2CCC(C(N)=O)CC2)n1  36.9%
37. COCCOC(=O)N1CCn2nc(CN(C)Cc3nccs3)cc2C1  36.7%
38. [O-][S+](CCN1CCc2[nH]nc(C(F)(F)F)c2C1)c1ccccc1 (configuration not stated)  36.3%
39. COc1ccc2c(ccn2CC(=O)Nc2n[nH]c(C(C)C)n2)c1  35.7%
40. C[C@@H]1CN(C(=O)c2ccsc2)C[C@]12CCN(c1ccsc1)C2=O  35.3%
41. O=C(NCC[S+]([O-])Cc1ccccc1)c1ccc2[nH]c(=O)[nH]c2c1 (configuration not stated)  35.2%
42. CN(C)c1cc(C2CCCN(C(=O)c3ccc(=O)[nH]n3)C2)ccn1 (configuration not stated)  34.1%
43. CCCn1nnnc1COC(=O)C1COc2ccc(Cl)cc2C1 (configuration not stated)  32.3%
44. Cc1noc(C)c1-c1ccc(C2CCCN2C(=O)c2cccnn2)nc1 (configuration not stated)  31.6%
45. CN(C)c1cc(C(=O)N2CCCN(Cc3nccn3C)CC2)ccn1  29.2%
46. CCc1cc(N(C)Cc2nonc2C)nc(N2CCOCC2)n1  27.7%
47. CCc1nnc2n1CC(CNc1cnc3ccccc3n1)CC2 (configuration not stated)  27.6%
48. c1ccc(NCc2cn3c(n2)CN(Cc2cccs2)CC3)nc1  26.5%
49. CCc1cc(N(C)Cc2ncc[nH]2)nc(N2CCOCC2)n1  25.8%
50. CC(=O)N1CCCC1c1ccc(-c2c(C)noc2C)cn1 (configuration not stated)  25.6%
51. Cc1ccccc1C(=O)NCc1ccnc(N(C)C)c1  24%
52. COCCCN(Cc1cnc(-c2ccccn2)nc1)C1CCN(C)CC1  23.9%
53. CC(C(=O)N1CCN(Cc2ccc(C#N)cc2)CC1)n1ccnc1 (configuration not stated)  23.5%
54. CCOCCOC(C)C(=O)NCc1ccc(N2CCCCC2)cc1 (configuration not stated)  21.7%
55. Cc1ccc2cc(C(=O)N3CCC(Nc4cccnn4)CC3)[nH]c2c1  21.6%
56. CCC(=O)N(c1ccc(C(=O)OC)cc1C)C(C)C  20.9%
57. COc1ccc(CCNC(=O)C(C)Nc2cccc(C)c2C)cc1 (configuration not stated)  20.9%
58. CCOc1cc(C)nc(N2CCN(C(=O)c3cc(C)on3)CC2)n1  19.4%
59. Cc1cccc(C(=O)N2C[C@@H](C)[C@@]3(CCN(c4ccsc4)C3=O)C2)n1  19.4%
60. Cc1nc(Nc2ncccn2)cc(C2CCCN2Cc2ncc[nH]2)n1 (configuration not stated)  18.9%
61. COc1ccccc1CNC(=O)C1=NN(c2ccc(C)cc2)C(=O)CN1  18.1%
62. CCc1nncn1CCNC(=O)N1CCCC(Cc2nccn2C)C1 (configuration not stated)  17.6%
63. Cc1cnc(C(=O)N2CC(=O)N(c3ccccc3Cl)CC2C)cn1 (configuration not stated)  17%
64. Cc1cc(Oc2ccccc2)nc(C2CCCCN2)n1 (configuration not stated)  16.5%
65. CNC(=O)[C@H]1CC[C@@H]2[C@@H](CCN2C(=O)N(C)C)O1  15.7%
66. Cc1ccc(NC2CCN(C(=O)CCn3nc(C)cc3C)CC2)nn1  15.4%
67. O=C(CCN1CCCN(c2nccs2)CC1)Nc1ccccc1  15.2%
68. Cc1nn(C)cc1-c1cc(-c2cn(C)nc2C)n(CC(=O)NC2CC2)n1  15.2%
69. CN(C)C(=O)[C@H]1CC[C@@H]2[C@@H](CCN2C(=O)N(C)C)O1  14.2%
70. CCCc1noc(C2CCN(C(=O)C3CCCO3)CC2)n1 (configuration not stated)  13.9%
71. CCC1(O)CCCN(c2ncnc3c2c(C)nn3C)C1 (configuration not stated)  13.7%
72. COc1ccccc1C(=O)Nc1cc(CC(C)C)nn1C  12.7%
73. OCCC1(NCc2ccc(-n3cccn3)cc2)CCOCC1  12%
74. CC(C(=O)N1CCCN(c2ncccc2C#N)CC1)n1cncn1 (configuration not stated)  11.4%
75. CCOCCCC(=O)NCc1cn2cc(Br)ccc2n1  11.1%
76. CNc1nc(C(=O)N2CCn3nc(C(=O)OC)cc3C2)cs1  9.16%
77. CCNc1cc2c(nn1)CCN(C(=O)c1ccnc(C)n1)C2  7.75%
78. Cn1cc(C(=O)N2CC[C@@H]3[C@@H]2CCN3Cc2ccccc2)cn1  5.44%
79. O=C(c1cc(F)ccc1F)C1CCN(C(=O)c2cnccn2)CC1  3.73%
80. Cc1nc(Nc2ncccn2)cc(C2CCCN2C)n1 (configuration not stated)  0.301%
81. Cc1nc2n(n1)CC(NCc1nc(-c3ccccn3)no1)CC2 (configuration not stated)  0%
82. Cn1cccc1C(=O)NCc1cn2c(n1)CN(c1ncccn1)CC2  -0.453%
83. Cc1nc(Nc2ncccn2)cc(C2CCCN2C(C)C)n1 (configuration not stated)  -0.902%
84. CC(C)n1cnnc1CN(C)C(=O)c1ccc[nH]1  -5.19%
85. Cc1noc(C)c1-c1ccc(C2CCCN2C(=O)c2cccnc2)nc1 (configuration not stated)  -5.71%
86. COc1ccc(C[C@H]2CN(C(=O)c3ccn(C)n3)CC[C@H]2OC)cc1  -7.28%
87. CC(=O)NCc1cc2n(n1)CCN(Cc1cccc(CCN)c1)C2  -7.53%
88. Cc1nn(C)c(N(C)C)c1CNCc1nnc2n1CCCCC2  -7.94%
89. O=C1CCCN1Cc1nnc2n1CCCN(Cc1ccco1)C2  -9.23%
90. c1cc(C2CCCN2CC2CCCCC2)n[nH]1 (configuration not stated)  -12.3%
91. Cc1c[nH]nc1C1CCCN1Cc1ncc[nH]1 (configuration not stated)  -12.3%
92. c1ccc(NCc2cn3c(n2)CN(Cc2ccoc2)CC3)nc1  -13.7%
93. c1cc(C2CCCN2CC2CC2)n[nH]1 (configuration not stated)  -14.2%
94. O=C(c1cnccn1)N1CCCC2(CCN(c3ccccn3)C2)C1 (configuration not stated)  -16.1%
95. CC(C(=O)Nc1ncccn1)N1CCc2[nH]nc(C(F)(F)F)c2C1 (configuration not stated)  -17.9%
96. CCCC(C)C(=O)NCc1cn2cc(Br)ccc2n1 (configuration not stated)  -19%
97. O=C(NCc1cccnc1)C1=NN(c2ccccc2)C(=O)CN1  -19.2%
98. Cc1ccnc(NCC2(N(C)C)CCOCC2)n1  -24%
99. CCCn1nnnc1CN1Cc2ccccc2CC1c1nnc(C)o1 (configuration not stated)  -25.6%
100. CCOCCOC(C)C(=O)NCc1cn2cc(Br)ccc2n1 (configuration not stated)  -27.6%
101. Cc1nn(C)c(Cl)c1C1CCCN1C(=O)c1ccoc1C (configuration not stated)  -29.1%
102. Cc1noc(C)c1-c1ccc(C2CCCN2C(=O)c2cnn(C)c2)nc1 (configuration not stated)  -32.2%
103. CCn1cc(CN2CCCN(C(=O)c3ccccc3C)CC2)cn1  -57.4%
104. N#Cc1ccc(CNC(=O)C2=NN(c3ccccc3)C(=O)CN2)cc1  -72.2%
105. COc1c(C)cnc(CNC(=O)CCOCC(C)C)c1C  -74%
106. Cc1ccc(NC2CCN(C(=O)c3cscn3)CC2)nn1  -77.1%
107. COc1ccc(C)cc1CNC(=O)C1=NN(c2ccccc2)C(=O)CN1  -174%
